The results in this text go back to PubChem BioAssay (NCI).

Compounds without any hit were thinned out: in the full panel of roughly 83,000, 20% have a hit.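 Results are percent growth after 48 hours of single-concentration exposure. 100 means growth as in untreated cells, lower positive values show inhibition; negative values down to -100 show cell death.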 Calls of active or inactive are those of the source. Rule for the calls: active = growth percent below 10; inactive = the rest.

The test system of one assay is IGROV1 ovarian. The experiment in a line: NCI-60 one-dose screen, 48 h (100 = growth as untreated, 0 = no growth, -100 = all killed). Conditions: 10 µM unless noted.
`Nc1cc2ccccc2c(O)c1O`: the growth was 67.3% (inactive).

For `CC(=O)Nc1ccc(O)c(C)c1`, the growth was 110% (inactive).

Consider `O=C(CCl)Nc1ccccc1SCc1cc(Cl)cc2c1OCOC2`, for which the growth is -43% (active).

Consider `C/C(O)=C(/C=N\C(=S)Nc1ccc(S(=O)(=O)Nc2nccs2)cc1)C(=O)Nc1ccccc1C`, for which the growth was 106% (inactive).

Regarding `CC(C)c1ccc(C(=O)OCCCl)cc1`, the growth was 109% (inactive).

As for `O=C(NCc1ccccc1)c1cccc([N+](=O)[O-])c1`, the growth was 101% (inactive).

On to `C1CCc2onc(-c3noc4c3CCCCC4)c2CC1`, for which the growth was 115% (inactive).

For the compound `COc1ccc(Nc2cc(Cl)ccc2C(=O)O)cn1`, the growth was 115% (inactive).

For `CCCCOC(=O)c1ccccc1O`, the growth is 118% (inactive).

In the case of `C=CCN1CCCC1=O`, the growth is 114% (inactive).

On to `CCN(CC)CCN1CNC(=S)NC1`, for which the growth was 113% (inactive).

For `COC1OC(C(COC(C)=O)OC(C)=O)C(OC(C)=O)C(OC(C)=O)C1OC(C)=O` (stereo unspecified), the growth was 104% (inactive).

As for `Nc1ccc(F)cc1F`, the growth was 105% (inactive).

Consider `COc1cc(CC#N)c([N+](=O)[O-])cc1OC`, for which the growth is 95.6% (inactive).

`CC(C)N(C(=O)c1ccccc1)C(C)C`: the growth is 116% (inactive).

Take `CCC(C)C1CCC(O)CC1` (stereo unspecified): the growth was 110% (inactive).

Consider `Cc1ccc(NC(=S)N2CCOCC2)cc1C`, for which the growth was 103% (inactive).

As to `O=C1NC(=O)/C(=C\c2ccncc2)N1`, the growth is 109% (inactive).

On to `CC(C)(CC(=O)O)CC(=O)O`, for which the growth was 111% (inactive).

For the compound `ClCC(Cl)[C@@H]1CC2C=CC1C2` (stereo partly specified), the growth was 114% (inactive).

For `CC(=O)NCNC(C)=O`, the growth is 113% (inactive).

Regarding `CCOC(=O)/C(C)=C\c1ccc(OC)c(OC)c1`, the growth is 105% (inactive).

`O=C(OCC1CCCO1)c1ccc([N+](=O)[O-])cc1` (stereo unspecified): the growth is 101% (inactive).

Regarding `C=CC(=O)OC1CCC(C(C)(C)CC)CC1` (stereo unspecified), the growth is 117% (inactive).

`Cc1cc(=O)n(Nc2ccccc2)c(O)c1C#N`: the growth is 101% (inactive).

Turning to `O=C(O)c1c[nH]c2ccccc2c1=O`, the growth was 99.2% (inactive).

Consider `CCNc1ncnc2[nH]ncc12`, for which the growth is 124% (inactive).

For `COC1OC(C(O)C(O)CO)C(O)C(O)C1O` (stereo unspecified), the growth is 103% (inactive).

As to `CCCCN(C=S)CCCC`, the growth was 107% (inactive).

Regarding `CCOC(=O)c1ccc(C(C)(C)C)cc1`, the growth was 108% (inactive).

With `CCOC(=O)C(CCC#N)(CCC#N)C(=O)OCC`, the growth was 126% (inactive).

Take `CCC1CCC(C)NC1` (stereo unspecified): the growth is 110% (inactive).

Take `CC(=O)OC(C)c1cccc(C#N)c1` (stereo unspecified): the growth is 115% (inactive).

With `O=[N+]([O-])c1ccc2[nH]c(=S)n(/C=C(/c3ccc(Cl)cc3Cl)S(=O)(=O)Cc3ccc(Cl)cc3Cl)c2c1`, the growth is 104% (inactive).

As for `C=C(OC(C)=O)c1ccccc1`, the growth is 113% (inactive).

As to `CC(=O)O[C@H]1CC[C@]2(C)C3=C(C(=O)C[C@H]2C1(C)C)[C@]1(C)CC[C@H]([C@H](C)CCC(=O)O)[C@@]1(C)CC3=O`, the growth is 103% (inactive).

Take `CC(=O)c1cccc(NS(=O)(=O)c2ccc(C)cc2)c1`: the growth is 62.8% (inactive).

As for `O=C(CCl)Oc1ccc([N+](=O)[O-])cc1`, the growth is 106% (inactive).

In the next assay the test system is OVCAR-3 ovarian. Described as above. Conditions: 10 µM unless noted.
For the compound `Nc1cc2ccccc2c(O)c1O`, the growth was -39.9% (active).

On to `CC(=O)Nc1ccc(O)c(C)c1`, for which the growth was 107% (inactive).

In the case of `O=C(CCl)Nc1ccccc1SCc1cc(Cl)cc2c1OCOC2`, the growth is 26.1% (inactive).

Consider `C/C(O)=C(/C=N\C(=S)Nc1ccc(S(=O)(=O)Nc2nccs2)cc1)C(=O)Nc1ccccc1C`, for which the growth was 97% (inactive).

For `CC(C)c1ccc(C(=O)OCCCl)cc1`, the growth was 123% (inactive).

For `O=C(NCc1ccccc1)c1cccc([N+](=O)[O-])c1`, the growth was 106% (inactive).

On to `C1CCc2onc(-c3noc4c3CCCCC4)c2CC1`, for which the growth was 127% (inactive).

Turning to `COc1ccc(Nc2cc(Cl)ccc2C(=O)O)cn1`, the growth was 94.5% (inactive).

Consider `CCCCOC(=O)c1ccccc1O`, for which the growth was 124% (inactive).

As to `C=CCN1CCCC1=O`, the growth is 128% (inactive).

For the compound `CCN(CC)CCN1CNC(=S)NC1`, the growth was 109% (inactive).

Turning to `COC1OC(C(COC(C)=O)OC(C)=O)C(OC(C)=O)C(OC(C)=O)C1OC(C)=O` (stereo unspecified), the growth was 118% (inactive).

For the compound `Nc1ccc(F)cc1F`, the growth is 116% (inactive).

Regarding `COc1cc(CC#N)c([N+](=O)[O-])cc1OC`, the growth is 109% (inactive).

Take `CC(C)N(C(=O)c1ccccc1)C(C)C`: the growth is 108% (inactive).

With `CCC(C)C1CCC(O)CC1` (stereo unspecified), the growth was 108% (inactive).

As for `Cc1ccc(NC(=S)N2CCOCC2)cc1C`, the growth is 104% (inactive).

With `O=C1NC(=O)/C(=C\c2ccncc2)N1`, the growth is 94.3% (inactive).

For the compound `CC(C)(CC(=O)O)CC(=O)O`, the growth is 105% (inactive).

`ClCC(Cl)[C@@H]1CC2C=CC1C2` (stereo partly specified): the growth is 119% (inactive).

With `CC(=O)NCNC(C)=O`, the growth was 120% (inactive).

For the compound `CCOC(=O)/C(C)=C\c1ccc(OC)c(OC)c1`, the growth is 103% (inactive).

With `O=C(OCC1CCCO1)c1ccc([N+](=O)[O-])cc1` (stereo unspecified), the growth is 111% (inactive).

On to `C=CC(=O)OC1CCC(C(C)(C)CC)CC1` (stereo unspecified), for which the growth was 109% (inactive).

For `Cc1cc(=O)n(Nc2ccccc2)c(O)c1C#N`, the growth was 98.6% (inactive).

Regarding `O=C(O)c1c[nH]c2ccccc2c1=O`, the growth was 107% (inactive).

Turning to `CCNc1ncnc2[nH]ncc12`, the growth is 112% (inactive).

Regarding `COC1OC(C(O)C(O)CO)C(O)C(O)C1O` (stereo unspecified), the growth is 109% (inactive).

For the compound `CCCCN(C=S)CCCC`, the growth was 108% (inactive).

As for `CCOC(=O)c1ccc(C(C)(C)C)cc1`, the growth is 107% (inactive).

In the case of `CCOC(=O)C(CCC#N)(CCC#N)C(=O)OCC`, the growth is 102% (inactive).

As to `CCC1CCC(C)NC1` (stereo unspecified), the growth was 104% (inactive).

For `CC(=O)OC(C)c1cccc(C#N)c1` (stereo unspecified), the growth is 111% (inactive).

On to `O=[N+]([O-])c1ccc2[nH]c(=S)n(/C=C(/c3ccc(Cl)cc3Cl)S(=O)(=O)Cc3ccc(Cl)cc3Cl)c2c1`, for which the growth was 117% (inactive).

Take `C=C(OC(C)=O)c1ccccc1`: the growth was 112% (inactive).

In the case of `CC(=O)O[C@H]1CC[C@]2(C)C3=C(C(=O)C[C@H]2C1(C)C)[C@]1(C)CC[C@H]([C@H](C)CCC(=O)O)[C@@]1(C)CC3=O`, the growth was 102% (inactive).

Take `CC(=O)c1cccc(NS(=O)(=O)c2ccc(C)cc2)c1`: the growth is 70.9% (inactive).

Regarding `O=C(CCl)Oc1ccc([N+](=O)[O-])cc1`, the growth is 121% (inactive).
